Structures are written as SMILES. Several values for one entry are separate records, joined by “and”; a condition that tells them apart may be missing. Identical values can stand only once. Counter-ions that a name gives are not always drawn. ± gives the standard deviation of the averaged measurements. Bounds are passed on as bounds.

The assay deals with Toxoplasma gondii RH (in HFF). Briefly: parasite growth relative to the screen mean (all compounds = 100%); higher = less inhibition of parasite growth. Conditions: 5 µM; 72 h; oxygen 21 %. The method in brief: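 Library compounds, held as 10 mM DMSO stocks, were pinned to 5 µM final onto confluent human foreskin fibroblasts in 96-well plates. The cells were infected within 2 h with RH β-Gal–GFP Toxoplasma (MOI 1:5), grown 72 h at 21% O2, and assayed for parasite number by CPRG β-Gal using in-plate standard curves. Growth is reported relative to the screen mean, in which all compounds = 100%, averaged over two screens, and CellTiter-Blue checked uninfected host-cell viability.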
Compound `Nc1nc2ccc(OC(F)(F)F)cc2s1` [Riluzole hydrochloride] displayed a parasite growth of 88.1 ± 11%.
As for `COc1ccccc1N1CCN(CCCCN2C(=O)c3ccccc3C2=O)CC1` [NAN-190 hydrobromide], the figure is 133 ± 11%; as for `Oc1ccc(-c2nc3cc(O)cc(Br)c3o2)cc1`, 134 ± 20%; as for `COC(=O)/C=C/c1cccc(N(Cc2ccc(-c3ccc(N(C)C)cc3)cc2)C(=O)C2CCCCC2)c1` [Fexaramine], 159 ± 7.7%.
`Cc1c(OCC(F)(F)F)ccnc1C[S+]([O-])c1nc2ccccc2[nH]1` (centres undefined) [Lansoprazole] yielded a parasite growth of 124 ± 9.3%.
For `O=S(=O)(c1ccccc1)N(CC(F)(F)F)c1ccc(C(O)(C(F)(F)F)C(F)(F)F)cc1` the value was 132 ± 5.8%; for `N=C(CC(O)COc1ccccc1-c1ccccc1)N1CCCCC1` (centres undefined), 95.8 ± 34%.
For `O=C(O)CCCc1ccccc1` [sodium 4-Phenylbutyrate] the value was 64.6 ± 3.4%; for `OC1CCC(Nc2nc(-c3ccccc3)nc3[nH]ccc23)CC1` (centres undefined), 116 ± 3%.
For `Cc1ccc([N+](=O)[O-])cc1S(=O)(=O)N(C)C` the value was 74.2 ± 14%.
`COc1cc(-c2ccc(=O)[nH]n2)ccc1OC(F)F` [Zardaverine]: the parasite growth came to 103 ± 8.7%.
As for `CCS(=O)(=O)N(C)[C@H]1c2cc(C#N)ccc2OC(C)(C)[C@@H]1O` (racemic) [Chromanol 293B], the figure is 142 ± 10%.
`O=C(O)COCCN1CCN(C(c2ccccc2)c2ccc(Cl)cc2)CC1` (centres undefined) [Cetirizine dihydrochloride] came in with a parasite growth of 136 ± 34%.
As for `O=C(CCCCCN1C(=O)c2cccc3cccc(c23)C1=O)NO` [Scriptaid], the figure is below 0%; as for `CCOc1ccc(Nc2nc(-c3c(C)nc4ccccn34)cs2)cc1`, 127 ± 44%; as for `CC(C)SC(=N)N` [S-Isopropylisothiourea hydrobromide], 97.1 ± 3.1%.
For `CN(Cc1ccccc1)C(=O)[C@H](Cc1ccc2ccccc2c1)NC(=O)[C@@H]1CCCN1C(=O)Nc1ccccc1[N+](=O)[O-]` the value was 110 ± 9.9%.
For `Cc1[nH]c(/C=C2\C(=O)Nc3ccc(S(=O)(=O)Cc4c(Cl)cccc4Cl)cc32)c(C)c1C(=O)N1CCC[C@@H]1CN1CCCC1` the value was below 0%.
Consider `O=c1[nH]ccc2c(S(=O)(=O)N3CCCNCC3)cccc12` [HA 1100 hydrochloride], for which the parasite growth was found to be 122 ± 10%.
For `CCCCNc1c(C(=O)OCC)c(C)nc2c1cnn2CC` [Tracazolate hydrochloride] the value was 109 ± 5.9%.
For `CC(C)c1ccccc1S(=O)(=O)c1cc(N)c2ncccc2c1[N+](=O)[O-]` the value was 88.4 ± 2.1%.
As for `O=C(NCCCCN1CCN(c2cccc(Cl)c2Cl)CC1)c1ccc2c(c1)Cc1ccccc1-2`, the figure is 92.71 ± 0.75%; as for `NCCc1c[nH]cn1` [Histamine dihydrochloride], 80.2 ± 36%; as for `N[C@@H](Cn1ccc(=O)n(Cc2ccccc2C(=O)O)c1=O)C(=O)O`, 108% and 93.5%.
Regarding `COc1nc(C)nc(Cl)c1NC1=NCCN1` [Moxonidine hydrochloride], the parasite growth came to 108 ± 27%.
As for `CC(C)(C=O)Cc1cc(C(C)(C)C)c(O)c(C(C)(C)C)c1`, the figure is 199 ± 11%.
As for `CC(=Cc1ccc(C(=O)O)cc1)c1ccc2c(c1)C(C)(C)CCC2(C)C`, the parasite growth turned out to be 120 ± 27%.
As for `O=C(O)c1ccc(C=C2SC(=S)N(c3cccc(C(F)(F)F)c3)C2=O)cc1`, the figure is 109 ± 36%; as for `O=C1N(c2ccccc2)c2ccccc2C1(Cc1ccncc1)Cc1ccncc1` [Linopirdine dihydrochloride], 56.5 ± 15%.
As for `c1ccc2cc(C3=NCCN3)ncc2c1` [BU 226 hydrochloride], the figure is 126 ± 3.6%; as for `O=C(O)c1ccc(-c2ccc3cc(O)c(C45CC6CC(CC(C6)C4)C5)cc3c2)cc1`, 146 ± 18%.
Regarding `CN(CCOc1ccc(C[C@H](Nc2ccccc2C(=O)c2ccccc2)C(=O)O)cc1)c1ccccn1`, the parasite growth is 30 ± 17%.
As for `Cl/C(=C\n1cncn1)c1ccc(Cl)cc1Cl` [Loreclezole hydrochloride], the figure is 146 ± 12%; as for `Cc1scc2c1N(C(=O)CN1CCN(C)CC1)c1ccccc1NC2=O` [Telenzepine dihydrochloride], 133 ± 26%; as for `O=C(O)c1cc(O)c2ccc(Cl)cc2n1` [7-Chlorokynurenic acid], 119 ± 9.9%.
As for `CCC(=O)NC1Cc2ccccc2C(c2ccccc2)C1` (centres undefined), the figure is 73.8 ± 18%.
As for `COc1ccc(S(=O)(=O)N2c3ccc(Cl)cc3[C@](O)(c3ccccc3Cl)[C@@H]2C(=O)N2CCC[C@H]2C(N)=O)cc1OC`, the figure is 144 ± 26%; as for `CCOC(=O)c1c(C)[nH]c2ccc3c(c12)CN1CCc2cc(OC)ccc2C1O3` (centres undefined), 16.8 ± 6.5%; as for `Cc1ccc2c(c1)C(=O)C1(O)CCN(c3ccccc3)C1=N2` (racemic) [(±)-Blebbistatin], 161 ± 15%.

For the origin of these results see the supplement of paper PMC4894684.
